Experimental data reported in PubChem BioAssay.
Activity calls are given as the source filed them. The rule behind the calls is not given here.

assay: inhibition of 3D7 malaria parasite growth – strain 3D7 (AID 2306);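 note: 0% = DMSO wells and 100% = chloroquine plus artemisinin control wells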; conditions: P. falciparum 3D7 erythrocytic growth, LDH absorbance, 72 h; at 2 µM; hits give high values

Growth inhibition, active:
COc1cc(OC)cc(C(=O)Nc2ccc(Nc3nc(C)cc(N(C)C)n3)cc2)c1 100%, Cc1ccc(C=C2SC(=Nc3ccccc3)NC2=O)c(C)c1 93%, CC(C)(C)c1nn(-c2ccccc2)c2[nH]c(=O)c(CNCc3ccc4c(c3)OCO4)cc12 92%, Cc1[nH]nc2cc(Nc3nccc(Nc4ccc(Oc5ccccc5)cc4)n3)ccc12 101%, Cc1cc(Nc2ccc(OCc3ccccc3Cl)cc2)c2cc(Cl)ccc2n1 100%, O=C(NCCc1cccc(F)c1)c1cc(Br)cc(N2CCN(c3ccncc3)CC2)c1 100%, COC(=O)/C=C/c1ccc(CCC(C)NCC(O)c2cccc(Cl)c2)cc1 (stereo unspecified) 94%, O=[N+]([O-])c1ccc(C(O)CNCCc2ccccc2)cc1OCc1ccccc1 (stereo unspecified) 94%, Cc1sc2nc(CSc3ccccc3)nc(N3CCN(CC(=O)NC4CC4)CC3)c2c1C 96%, O=C(c1ccc(F)c2ccccc12)N1CCc2cc3nccc(N4CCN5CCC[C@H]5C4)c3cc21 90%, Cc1[nH]c2ccccc2c1C(=O)C(C)Sc1n[nH]c(-c2ccccc2Br)n1 (stereo unspecified) 101%, CN(C)CCCOc1cc(NC(=O)Nc2ccc(-c3ccncc3)c3ccccc23)ccc1I 101%, CC[C@H](C)CNC(=O)c1cncc(-c2ccc(CNCC3CNCCCO3)cc2)c1 (stereo partly specified) 100%, Cc1cnc(C(=O)Nc2cccc(-c3cccc(-c4nc5ccc(F)cc5[nH]4)c3)c2)cn1 99%, O=C(NCc1cc2c(cc1Cl)OCO2)c1ccc(CNC2CCN(Cc3ccccc3)CC2)cc1 100%, CCN1CCN(Cc2c(O)ccc3c(=O)c(Oc4cc(C)cc(C)c4)c(C(F)(F)F)oc23)CC1 96%, O=S(=O)(c1ccc(OCc2ccc(Cl)cc2)cc1)c1cc2c(cc1OCc1ccccc1)CCN(CC1CC1)CC2 82%, CC(C)CC(=O)Nc1cc(=O)[nH]c2nc(-c3ccccc3)nn12 89%, COc1ccc(-c2ccc(NC(=O)c3ccc(F)cc3)cc2)cc1CN1CCCN(C)CC1 98%, CC(C)(C)c1ccc(CNC(=O)c2ccc(-c3nc4ccc(C(C)(C)C)cc4[nH]3)cc2)cc1 96%, COc1ccccc1C1CCN(C2CCC(NC(=O)/C=C/c3cccc(C(F)(F)F)c3)CC2)CC1 (stereo unspecified) 99%, COC(=O)c1ccc(-c2ccc(C(=O)NCC3CCN(c4nc(N)c5cc(OC)c(OC)cc5n4)CC3)cc2)cc1 98%, COc1nc2c(CCN3CC[C@H](NCc4ccc5c(c4)NC(=O)CO5)[C@H](O)C3)c(Cl)cnc2cc1F 90%, CCCCCC1c2[nH]c3ccccc3c2CCN1C(=O)OCc1ccccc1 (stereo unspecified) 93%, CCC[C@@H]([C@@H](CC1CCCCC1)C(=O)N[C@H](C(=O)Nc1nccs1)C(C)(C)SCCNC(=O)OCc1ccccn1)N(O)C=O 99%, N=c1c(C(=O)NCc2ccccc2)cc2c(=O)n3ccccc3nc2n1CCc1ccccc1 99%, CN(CCCCCN1CCC(NC(=O)Nc2ccc(Oc3ccccc3)cc2)C1)C(=O)/C=C/c1ccc(Cl)c(Cl)c1 (stereo unspecified) 98%, Cc1noc(C)c1-c1cccc(CNCc2ccc(-c3ccc(-c4nc5c(C)cccc5[nH]4)cc3)cc2)c1 102%, CCN(CC)CCN(Cc1ccc(-c2ccc(C(F)(F)F)cc2)cc1)C(=O)Cn1cc(CCCc2cccc(F)c2F)c(=O)c2ccccc21 89%, COC(=O)c1c(NC(=O)c2cccc(C(F)(F)F)c2)sc2c1CCN(Cc1ccccc1)C2 84%, O=C(Nc1cccc(-c2ccc(-c3nc4ccc(C(F)(F)F)cc4[nH]3)s2)c1)c1ccncc1 99%, CN(C)CCCOc1ccc(CCNCc2cccc(Oc3ccc(Cl)cc3)c2)cc1 94%, COc1cc2ccccc2cc1CNCCCCCCNCc1cc2ccccc2cc1OC 101%, COc1ccc(C(=O)CCC(=O)N(Cc2ccc(-c3ccc(CNCCc4ccc(S(C)(=O)=O)cc4)cn3)cc2)Cc2ccc3c(c2)OCO3)cc1F 95%, CCN1CCCC1CN(Cc1ccc(-c2ccc(C(F)(F)F)cc2)cc1)C(=O)Cn1c(CCc2cccc(F)c2F)nc(=O)c2ccccc21 (stereo unspecified) 94%, O=C(NCCCCCN1CCC(c2c[nH]c3ccccc23)CC1)c1ccc(Cl)c(Cl)c1 85%
